# Assay results from PubChem BioAssay (EPA / NIEHS).
# Records with an inconclusive call do not appear. Active and inactive are the calls of the source. How the source made its calls, unless noted: active means hit-call score of the fitted dose curve at least 0.9, where 1 is the maximum; inconclusive means response in the unintended direction; inactive means score below 0.9.
# Assays:
# [1] = ATG_Oct_MLP_CIS: Attagene CIS-FACTORIAL HepG2 Assay for human Octamer-Binding Transcription Factor (Oct) (AID 2282993; active means hit-call score of the fitted dose curve at least 0.9, where 1 is the maximum; inactive means score below 0.9); details: HepG2 Attagene cis-factorial Oct reporter, mRNA; actives raise or lower the signal
# How it was run: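 Read-out: reporter mRNA via RT-PCR plus capillary electrophoresis of 6-FAM-labelled fragments. Transiently transfected HepG2, 24 h exposure, endogenous TF activity on cis elements. Gain or loss of signal fitted relative to DMSO.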
# [2] = target: Cellular tumor antigen p53 (Homo sapiens) (UniProt P04637); assay: ATG_p53_CIS: Attagene CIS-FACTORIAL HepG2 Assay for human p53 Transcription Factor (AID 2282994; active means hit-call score of the fitted dose curve at least 0.9, where 1 is the maximum; inactive means score below 0.9); details: HepG2 p53 cis-element reporter, Attagene mRNA; actives raise or lower the signal
# How it was run: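 Steps: transfect HepG2 with multiplexed cis reporter constructs; dose chemicals 24 h; extract RNA, reverse-transcribe, PCR-amplify reporter sequences; FAM-label, HpaI-digest, resolve fragments by CE. Activity fitted both directions relative to DMSO.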
# [3] = target: human Retinoic Acid Receptor beta (RARb), RARB (gene 5915) (UniProt P10826); assay: ATG_RARb_TRANS: Attagene TRANS-FACTORIAL HepG2 Assay for human Retinoic Acid Receptor beta (AID 2283004)
# How it was run: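 Readout is reporter mRNA induction: RNA reverse-transcribed, PCR-amplified, FAM-labelled, HpaI-cut and resolved by capillary electrophoresis. Transiently transfected HepG2 cells carrying exogenous NR–Gal4 chimeras were dosed for 24 h; activity fitted upward relative to DMSO.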
# [4] = target: Retinoic acid receptor alpha (Homo sapiens) (UniProt P10276); assay: ATG_RARa_TRANS: Attagene TRANS-FACTORIAL HepG2 Assay for human Retinoic Acid Receptor alpha (RARa) (AID 2283005)
# How it was run: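 HepG2 cells transiently transfected with multiple reporter units expressing chimeric RARα-GAL4 fusion, with GAL4-UAS-driven reporters. After 24 h compound exposure, reporter mRNA induction quantified by RT-PCR and capillary electrophoresis with fluorescent labeling; gain-of-signal fitted relative to DMSO control.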
# [5] = target: Nuclear receptor subfamily 1 group I member 2 (Homo sapiens) (UniProt O75469); assay: ATG_PXR_TRANS: Attagene TRANS-FACTORIAL HepG2 Assay for human Pregnane X Receptor (PXR) (AID 2283008)
# How it was run: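 HepG2 transfected (FuGene 6) with GAL4-UAS reporter units + PXR-Gal4 chimera; dosed 24 h. Total RNA → oligo(dT) RT → PCR → 6-FAM primer extension → HpaI cut → CE. Gain-of-signal vs DMSO.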
# [6] = target: human Retinoic Acid Receptor gamma (RARg), RARG (gene 5916) (UniProt P13631); assay: ATG_RARg_TRANS: Attagene TRANS-FACTORIAL HepG2 Assay for human Retinoic Acid Receptor gamma (RARg) (AID 2283009)
# How it was run: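 TRANS format measured activity of exogenous NR-GAL4 fusion (RARg) in transfected HepG2 liver cells after 24 h dosing. Induced reporter RNA was detected by RT-PCR/capillary electrophoresis fluorescence, analysed in the positive direction against DMSO.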
# [7] = target: Retinoic acid receptor RXR-alpha (Homo sapiens) (UniProt P19793); assay: ATG_RXRa_TRANS: Attagene TRANS-FACTORIAL HepG2 Assay for human Retinoid X Receptor alpha (RXRa) (AID 2283012)
# How it was run: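 Measures exogenous chimeric NR-GAL4 activity in transfected HepG2 liver cells after 24 h of dosing. Induced reporter mRNA was detected by RT-PCR with capillary electrophoresis, and gain of signal was analysed against DMSO.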
# [8] = target: human Peroxisome Proliferator-activated Receptor delta (PPARd), PPARD (gene 5467) (UniProt Q03181); assay: ATG_PPARd_TRANS: Attagene TRANS-FACTORIAL HepG2 Assay for human Peroxisome Proliferator-activated Receptor delta (PPARd) (AID 2283002)
# How it was run: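 Multiplexed trans-activation format: HepG2 liver cells expressing exogenous NR-Gal4 chimeras and GAL4-UAS reporters were exposed for 24 h. Reporter mRNA was detected by RT-PCR with capillary electrophoresis fluorescence; activity fitted as gain of signal relative to DMSO.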
# [9] = target: Peroxisome proliferator-activated receptor gamma (Homo sapiens) (UniProt P37231); assay: ATG_PPARg_TRANS: Attagene TRANS-FACTORIAL HepG2 Assay for human Peroxisome Proliferator-activated Receptor-gamma (PPARg) (AID 2283007)
# How it was run: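 Read-out: reporter mRNA induction, detected by fluorescence after RT-PCR and capillary electrophoresis. Transiently transfected human HepG2 liver cells carrying a chimeric NR-Gal4 construct were dosed for 24 h; activity was fitted upward relative to DMSO.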
# [10] = target: human Retinoid X Receptor beta (RXRb), RXRB (gene 6257) (UniProt P28702); assay: ATG_RXRb_TRANS: Attagene TRANS-FACTORIAL HepG2 Assay for human Retinoid X Receptor beta (RXRb) (AID 2283013)
# How it was run: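 Chimeric receptor-Gal4 activity was assessed in transiently transfected human HepG2 cells after 24 h exposure. Transcripts from GAL4-UAS reporters were quantified by fluorescent RT-PCR and capillary electrophoresis, with DMSO as negative control and baseline.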
# [11] = target: human RAR-related Orphan Receptor beta (RORb), RORB (gene 6096) (UniProt Q92753); assay: ATG_RORb_TRANS: Attagene TRANS-FACTORIAL HepG2 Assay for human RAR-related Orphan Receptor beta (RORb) (AID 2283010)
# How it was run: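 Transfect HepG2 with multiple GAL4-UAS reporter transcription units; dose chemicals for 24 h; isolate RNA, reverse-transcribe and PCR-amplify reporter sequences; label, digest and resolve fragments by capillary electrophoresis; fit increases relative to DMSO.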
# [12] = target: human RAR-related Orphan Receptor gamma (RORg), RORC (gene 6097) (UniProt P51449); assay: ATG_RORg_TRANS: Attagene TRANS-FACTORIAL HepG2 Assay for human RAR-related Orphan Receptor gamma (RORg) (AID 2283011)
# How it was run: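 Transient MRTU transfection of HepG2 (TRANS format, exogenous NR-Gal4 chimera). 24 h dosing. Total RNA → oligo(dT) RT → PCR → 6-FAM labelling → HpaI cut → CE. Gain vs DMSO.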
# [13] = target: human Thyroid Receptor alpha (THRa1), THRA (gene 7067) (UniProt P10827); assay: ATG_THRa1_TRANS: Attagene TRANS-FACTORIAL HepG2 Assay for human Thyroid Receptor alpha (THRa1) (AID 2283014)
# How it was run: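 Transient HepG2 transfection, NR-Gal4 chimera driving GAL4-UAS reporters; 24 h compound exposure; total RNA, oligo(dT) RT, PCR, fluorescent primer extension, capillary electrophoresis. Upward direction vs DMSO control.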
# [14] = target: human Peroxisome Proliferator-activated Receptor alpha (PPARa), PPARA (gene 5465) (UniProt Q07869); assay: ATG_PPARa_TRANS: Attagene TRANS-FACTORIAL HepG2 Assay for human Peroxisome Proliferator-activated Receptor alpha (PPARa) (AID 2283001)
# How it was run: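 Cells (HepG2) are transfected with multiple reporter transcription units, exposed to chemical for 24 h, then total RNA is reverse-transcribed and amplified. Labelled products are quantified by capillary electrophoresis; induction is referenced to DMSO.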
# Sequence of Nuclear receptor subfamily 1 group I member 2 (Homo sapiens) (O75469 whole entry, looked up, the tested form may be a part): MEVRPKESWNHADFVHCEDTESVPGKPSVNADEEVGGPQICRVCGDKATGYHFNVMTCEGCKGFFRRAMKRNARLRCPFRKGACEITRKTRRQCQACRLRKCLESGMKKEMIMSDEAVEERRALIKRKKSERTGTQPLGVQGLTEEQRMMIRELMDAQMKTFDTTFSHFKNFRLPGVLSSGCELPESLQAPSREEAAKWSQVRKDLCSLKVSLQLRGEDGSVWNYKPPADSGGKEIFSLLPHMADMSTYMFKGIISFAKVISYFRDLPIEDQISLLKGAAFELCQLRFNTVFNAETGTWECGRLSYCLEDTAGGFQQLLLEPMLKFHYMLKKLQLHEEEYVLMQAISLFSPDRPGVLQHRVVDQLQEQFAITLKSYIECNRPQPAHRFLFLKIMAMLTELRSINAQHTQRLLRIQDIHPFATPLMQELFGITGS
# Sequence of Retinoic acid receptor alpha (Homo sapiens) (P10276 whole entry, looked up, the tested form may be a part): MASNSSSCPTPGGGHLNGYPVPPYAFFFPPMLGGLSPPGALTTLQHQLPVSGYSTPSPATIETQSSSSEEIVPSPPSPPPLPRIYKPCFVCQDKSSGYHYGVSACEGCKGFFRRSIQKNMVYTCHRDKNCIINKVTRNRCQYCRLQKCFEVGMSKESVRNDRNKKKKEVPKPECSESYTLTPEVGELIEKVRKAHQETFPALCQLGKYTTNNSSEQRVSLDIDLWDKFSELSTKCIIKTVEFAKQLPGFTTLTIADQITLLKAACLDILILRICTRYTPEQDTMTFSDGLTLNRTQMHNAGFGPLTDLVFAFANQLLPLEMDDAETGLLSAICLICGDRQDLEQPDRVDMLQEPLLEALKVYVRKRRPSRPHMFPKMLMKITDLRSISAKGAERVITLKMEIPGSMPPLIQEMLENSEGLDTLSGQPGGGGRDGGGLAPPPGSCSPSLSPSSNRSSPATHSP
# Sequence of human RAR-related Orphan Receptor beta (RORb), RORB (gene 6096) (Q92753 whole entry, looked up, the tested form may be a part): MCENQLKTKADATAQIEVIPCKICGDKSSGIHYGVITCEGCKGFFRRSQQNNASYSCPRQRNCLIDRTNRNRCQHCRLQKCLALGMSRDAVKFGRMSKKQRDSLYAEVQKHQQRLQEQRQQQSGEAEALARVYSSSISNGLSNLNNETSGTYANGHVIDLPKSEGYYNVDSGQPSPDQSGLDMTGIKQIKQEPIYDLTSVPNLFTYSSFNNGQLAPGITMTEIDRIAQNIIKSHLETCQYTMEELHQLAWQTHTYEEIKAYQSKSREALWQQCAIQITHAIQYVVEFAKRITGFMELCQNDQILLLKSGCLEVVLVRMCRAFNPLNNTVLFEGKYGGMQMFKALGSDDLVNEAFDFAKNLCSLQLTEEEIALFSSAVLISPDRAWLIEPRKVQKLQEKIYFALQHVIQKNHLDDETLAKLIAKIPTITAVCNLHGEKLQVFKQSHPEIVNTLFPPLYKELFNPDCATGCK
# Sequence of human RAR-related Orphan Receptor gamma (RORg), RORC (gene 6097) (P51449 whole entry, looked up, the tested form may be a part): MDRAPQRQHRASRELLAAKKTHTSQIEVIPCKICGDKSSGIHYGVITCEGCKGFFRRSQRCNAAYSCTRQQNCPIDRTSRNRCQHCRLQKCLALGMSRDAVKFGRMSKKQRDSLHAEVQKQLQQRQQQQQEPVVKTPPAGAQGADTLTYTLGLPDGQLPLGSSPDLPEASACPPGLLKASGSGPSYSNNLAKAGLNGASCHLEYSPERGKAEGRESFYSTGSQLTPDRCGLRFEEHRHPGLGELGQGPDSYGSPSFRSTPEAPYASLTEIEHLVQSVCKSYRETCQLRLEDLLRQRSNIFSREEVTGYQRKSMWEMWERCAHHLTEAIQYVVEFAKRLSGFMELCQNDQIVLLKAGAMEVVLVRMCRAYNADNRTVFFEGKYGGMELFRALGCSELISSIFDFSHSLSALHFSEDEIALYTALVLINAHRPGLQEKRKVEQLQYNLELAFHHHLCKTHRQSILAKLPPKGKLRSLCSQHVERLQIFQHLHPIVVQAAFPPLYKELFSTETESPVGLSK
# Sequence of Peroxisome proliferator-activated receptor gamma (Homo sapiens) (P37231 whole entry, looked up, the tested form may be a part): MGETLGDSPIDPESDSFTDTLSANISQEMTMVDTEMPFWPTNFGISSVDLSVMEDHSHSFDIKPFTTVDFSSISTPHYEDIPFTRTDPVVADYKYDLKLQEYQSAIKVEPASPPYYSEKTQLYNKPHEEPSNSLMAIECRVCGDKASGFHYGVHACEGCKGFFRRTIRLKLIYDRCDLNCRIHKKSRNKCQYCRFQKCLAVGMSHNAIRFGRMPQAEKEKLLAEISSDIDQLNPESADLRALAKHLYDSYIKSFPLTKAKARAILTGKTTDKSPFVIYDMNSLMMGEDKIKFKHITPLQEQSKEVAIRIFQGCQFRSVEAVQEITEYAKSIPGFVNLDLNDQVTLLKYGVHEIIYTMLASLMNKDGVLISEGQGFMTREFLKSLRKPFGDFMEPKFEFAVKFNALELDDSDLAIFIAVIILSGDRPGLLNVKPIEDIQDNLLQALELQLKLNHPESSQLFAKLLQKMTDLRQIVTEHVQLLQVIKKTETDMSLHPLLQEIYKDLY
# Sequence of Cellular tumor antigen p53 (Homo sapiens) (P04637 whole entry, looked up, the tested form may be a part): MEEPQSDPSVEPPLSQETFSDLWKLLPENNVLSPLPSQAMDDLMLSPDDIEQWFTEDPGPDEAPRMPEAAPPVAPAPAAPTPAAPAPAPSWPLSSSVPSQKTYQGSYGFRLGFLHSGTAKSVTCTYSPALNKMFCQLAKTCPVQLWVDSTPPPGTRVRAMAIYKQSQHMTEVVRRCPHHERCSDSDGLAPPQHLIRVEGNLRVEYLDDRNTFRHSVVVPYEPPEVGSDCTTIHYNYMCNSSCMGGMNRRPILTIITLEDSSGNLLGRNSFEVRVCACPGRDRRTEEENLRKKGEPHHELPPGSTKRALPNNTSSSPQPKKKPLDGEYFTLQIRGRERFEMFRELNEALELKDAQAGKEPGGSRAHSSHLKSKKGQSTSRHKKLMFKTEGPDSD
# Sequence of Retinoic acid receptor RXR-alpha (Homo sapiens) (P19793 whole entry, looked up, the tested form may be a part): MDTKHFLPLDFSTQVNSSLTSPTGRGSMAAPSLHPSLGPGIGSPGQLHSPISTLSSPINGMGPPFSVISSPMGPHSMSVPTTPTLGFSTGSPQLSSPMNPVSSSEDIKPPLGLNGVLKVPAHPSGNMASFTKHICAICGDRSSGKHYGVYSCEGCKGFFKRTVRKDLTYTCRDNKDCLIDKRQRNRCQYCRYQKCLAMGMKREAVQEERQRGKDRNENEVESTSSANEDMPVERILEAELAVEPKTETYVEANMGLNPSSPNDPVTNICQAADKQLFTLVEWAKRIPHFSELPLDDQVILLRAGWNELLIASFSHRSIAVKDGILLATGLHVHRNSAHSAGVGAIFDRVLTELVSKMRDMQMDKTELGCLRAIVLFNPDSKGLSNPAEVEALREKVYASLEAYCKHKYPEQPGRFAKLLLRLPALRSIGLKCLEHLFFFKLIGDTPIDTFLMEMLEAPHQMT
# Sequence of human Peroxisome Proliferator-activated Receptor delta (PPARd), PPARD (gene 5467) (Q03181 whole entry, looked up, the tested form may be a part): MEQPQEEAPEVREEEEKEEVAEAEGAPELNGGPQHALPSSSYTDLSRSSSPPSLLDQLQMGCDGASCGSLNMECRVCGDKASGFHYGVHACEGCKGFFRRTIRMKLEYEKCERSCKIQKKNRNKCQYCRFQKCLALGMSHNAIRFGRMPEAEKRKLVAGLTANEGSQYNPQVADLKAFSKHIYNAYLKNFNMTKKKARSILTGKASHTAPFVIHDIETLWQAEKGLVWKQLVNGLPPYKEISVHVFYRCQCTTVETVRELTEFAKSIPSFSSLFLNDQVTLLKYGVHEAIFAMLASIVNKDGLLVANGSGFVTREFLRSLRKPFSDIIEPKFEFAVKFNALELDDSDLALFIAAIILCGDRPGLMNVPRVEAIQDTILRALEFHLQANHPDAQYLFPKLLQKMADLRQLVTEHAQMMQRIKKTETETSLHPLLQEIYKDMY
# Sequence of human Retinoic Acid Receptor gamma (RARg), RARG (gene 5916) (P13631 whole entry, looked up, the tested form may be a part): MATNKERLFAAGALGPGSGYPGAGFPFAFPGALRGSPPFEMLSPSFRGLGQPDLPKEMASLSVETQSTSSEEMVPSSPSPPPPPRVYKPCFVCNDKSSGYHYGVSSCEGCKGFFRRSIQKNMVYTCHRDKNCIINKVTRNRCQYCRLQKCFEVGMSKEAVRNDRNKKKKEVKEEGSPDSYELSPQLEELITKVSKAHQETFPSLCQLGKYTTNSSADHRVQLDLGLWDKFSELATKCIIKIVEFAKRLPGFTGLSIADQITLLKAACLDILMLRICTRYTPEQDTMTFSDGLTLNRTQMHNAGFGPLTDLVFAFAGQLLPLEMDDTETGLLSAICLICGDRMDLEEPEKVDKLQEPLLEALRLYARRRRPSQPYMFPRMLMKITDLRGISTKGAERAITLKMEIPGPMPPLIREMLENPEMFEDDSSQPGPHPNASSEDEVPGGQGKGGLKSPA
# Sequence of human Thyroid Receptor alpha (THRa1), THRA (gene 7067) (P10827 whole entry, looked up, the tested form may be a part): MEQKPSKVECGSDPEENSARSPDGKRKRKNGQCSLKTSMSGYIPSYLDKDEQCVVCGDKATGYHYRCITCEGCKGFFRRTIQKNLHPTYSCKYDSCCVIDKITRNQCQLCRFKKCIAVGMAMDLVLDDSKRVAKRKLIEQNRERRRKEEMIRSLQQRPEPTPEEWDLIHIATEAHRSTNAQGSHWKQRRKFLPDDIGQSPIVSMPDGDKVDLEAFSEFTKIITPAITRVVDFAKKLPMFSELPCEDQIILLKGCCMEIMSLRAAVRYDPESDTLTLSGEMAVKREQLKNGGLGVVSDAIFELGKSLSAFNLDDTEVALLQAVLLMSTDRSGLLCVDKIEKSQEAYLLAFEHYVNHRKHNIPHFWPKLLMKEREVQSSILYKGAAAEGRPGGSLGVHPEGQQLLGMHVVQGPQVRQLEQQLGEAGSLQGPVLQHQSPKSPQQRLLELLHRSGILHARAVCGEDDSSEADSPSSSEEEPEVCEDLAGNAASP
compound,measurement,setting,value
Cc1cc(C(F)(C(F)(F)F)C(F)(F)F)ccc1NC(=O)c1cccc(I)c1C(=O)NC(C)(C)CS(C)(=O)=O,outcome,[1],inactive
same,outcome,[2],inactive
same,outcome,[3],inactive
same,outcome,[4],inactive
same,AC50,[5],1.13 µM (active)
same,outcome,[6],inactive
same,outcome,[7],inactive
CC(=O)C(F)(F)C(F)(F)F,outcome,[1],inactive
same,outcome,[2],inactive
same,outcome,[8],inactive
same,outcome,[9],inactive
same,outcome,[5],inactive
same,outcome,[7],inactive
same,outcome,[10],inactive
CCOP(=S)(OCC)Oc1ccc(Cl)cc1Cl,outcome,[1],inactive
same,outcome,[2],inactive
same,outcome,[8],inactive
same,outcome,[9],inactive
same,AC50,[5],3.85 µM (active)
same,outcome,[11],inactive
same,outcome,[12],inactive
same,outcome,[7],inactive
same,AC50,[10],27.6 µM (active)
CC(C)(c1ccc(O)c(-c2ccccc2)c1)c1ccc(O)c(-c2ccccc2)c1,outcome,[1],inactive
same,outcome,[2],inactive
same,outcome,[8],inactive
same,outcome,[3],inactive
same,outcome,[4],inactive
same,AC50,[9],1.61 µM (active)
same,AC50,[5],1.45 µM (active)
same,outcome,[6],inactive
same,outcome,[7],inactive
same,outcome,[13],inactive
CC(c1ccccc1)(c1ccc(O)cc1)c1ccc(O)cc1,AC50,[1],11.1 µM (active)
same,AC50,[2],16.2 µM (active)
same,outcome,[8],inactive
same,outcome,[3],inactive
same,outcome,[4],inactive
same,outcome,[9],inactive
same,AC50,[5],2.54 µM (active)
CCOc1cc(C=O)ccc1O,outcome,[1],inactive
same,outcome,[2],inactive
same,outcome,[14],inactive
same,outcome,[5],inactive
same,outcome,[11],inactive
same,outcome,[7],inactive
same,outcome,[10],inactive
same,outcome,[13],inactive
N#CS,outcome,[1],inactive
same,outcome,[2],inactive
same,outcome,[8],inactive
same,outcome,[5],inactive
same,outcome,[11],inactive
same,outcome,[7],inactive
same,outcome,[10],inactive
CCCCCCCCBr,outcome,[1],inactive
same,outcome,[2],inactive
same,outcome,[14],inactive
same,outcome,[9],inactive
same,outcome,[7],inactive
same,outcome,[10],inactive
O=[N+]([O-])c1c2ccccc2cc2ccccc12,outcome,[1],inactive
same,outcome,[2],inactive
same,outcome,[3],inactive
same,outcome,[4],inactive
same,AC50,[9],1.27 µM (active)
same,AC50,[5],4.7 µM (active)
same,outcome,[11],inactive
same,outcome,[7],inactive
same,AC50,[10],5.12 µM (active)
C=CC(=O)NC(C)(C)CC(C)=O,outcome,[1],inactive
same,outcome,[2],inactive
same,outcome,[14],inactive
same,outcome,[5],inactive
same,outcome,[11],inactive
COC(=O)Nc1cccc(OC(=O)Nc2cccc(C)c2)c1,outcome,[1],inactive
same,outcome,[2],inactive
same,outcome,[9],inactive
same,outcome,[5],inactive
same,outcome,[11],inactive
C[As+](C)(C)CC(=O)[O-],outcome,[1],inactive
same,outcome,[2],inactive
same,outcome,[4],inactive
same,outcome,[5],inactive
same,outcome,[6],inactive
same,outcome,[11],inactive
same,outcome,[12],inactive
Clc1ccc(C(Cl)(Cl)Cl)cn1,outcome,[1],inactive
same,outcome,[2],inactive
same,outcome,[9],inactive
same,outcome,[5],inactive
same,outcome,[12],inactive
same,outcome,[7],inactive
same,outcome,[10],inactive
same,outcome,[13],inactive
